# Measurements reported in PubChem BioAssay AID1159580 (chemical genetic matrix, 2015).
# “And” between values parts separate entries of the source, which are not always exact repeats. Equal values may be shown once. The whole screen tested about 5,500 compounds, of which about 2,000 (36%) were called active. Not shown: some 18% with an inconclusive outcome. Cut-off read from the data, not from the text of the source: active = normalized growth mostly below about 0.91 (no sharp cut-off); inconclusive = no clear call, values can overlap the other calls; inactive = mostly above about 0.92. The list shows a part of the results.
# Test: chemical genetic growth profiling, strain panel (AID 1159580);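 note: tested at 20 µM; growth read once vehicle control cultures reached saturation at 30 °C; 1 = growth at the plate median or of vehicle wells; lower values mean less growth of the strain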
# Conditions: S. cerevisiae deletion strains, growth OD
smiles,measurement,setting,value
O=C(/C=C/c1ccccc1)c1ccc(O)cc1,normalized growth,"locus YAL013W, strain DEP1, stronger effect = lower value",0.736 (active)
same,normalized growth,"locus YAL021C, strain ccr4, stronger effect = lower value",0.633 (active)
same,normalized growth,"locus YAL026C, strain drs2, stronger effect = lower value",0.192 (active)
same,normalized growth,"locus YAL030W, strain snc1, stronger effect = lower value",0.247 (active)
same,normalized growth,"locus YBL061C, strain skt5, stronger effect = lower value",0.263 (active)
same,normalized growth,"locus YBR009C, strain hhf1, stronger effect = lower value",0.0771 (active)
same,normalized growth,"locus YBR021W, strain FUR4, stronger effect = lower value",0.891 (inactive)
same,normalized growth,"locus YBR023C, strain chs3, stronger effect = lower value",0.399 (active)
same,normalized growth,"locus YBR171W, strain sec66, stronger effect = lower value",0.112 (active)
same,normalized growth,"locus YBR229C, strain ROT2, stronger effect = lower value",0.887 (active)
same,normalized growth,"locus YBR231C, strain swc5, stronger effect = lower value",0.315 (active)
same,normalized growth,"locus YBR279W, strain paf1, stronger effect = lower value",0.494 (active)
same,normalized growth,"locus YCL011C, strain gbp2, stronger effect = lower value",0.1 (active)
same,normalized growth,"locus YCL016C, strain dcc1, stronger effect = lower value",0.2 (active)
same,normalized growth,"locus YCL029C, strain bik1, stronger effect = lower value",0.831 (active)
same,normalized growth,"locus YCL061C, strain MRC1, stronger effect = lower value",0.102 (active)
same,normalized growth,"locus YCL069W, strain vba3, stronger effect = lower value",0.218 (active)
same,normalized growth,"locus YCR088W, strain abp1, stronger effect = lower value",0.157 (active)
same,normalized growth,"locus YDL005C, strain med2, stronger effect = lower value",0.64 (active)
same,normalized growth,"locus YDL035C, strain GPR1, stronger effect = lower value",0.723 (active)
same,normalized growth,"locus YDL040C, strain nat1, stronger effect = lower value",0.706 (active)
same,normalized growth,"locus YDL074C, strain BRE1, stronger effect = lower value",0.593 (active)
same,normalized growth,"locus YDL101C, strain DUN1, stronger effect = lower value",0.618 (active)
same,normalized growth,"locus YDL134C, strain PPH21, stronger effect = lower value",0.661 (active)
same,normalized growth,"locus YDL185W, strain tfp1, stronger effect = lower value",0.817 (active)
same,normalized growth,"locus YDL192W, strain arf1, stronger effect = lower value",0.726 (active)
same,normalized growth,"locus YDR001C, strain nth1, stronger effect = lower value",0.316 (active)
same,normalized growth,"locus YDR069C, strain doa4, stronger effect = lower value",0.742 (active)
same,normalized growth,"locus YDR101C, strain arx1, stronger effect = lower value",0.88 (active)
same,normalized growth,"locus YDR137W, strain rgp1, stronger effect = lower value",0.198 (active)
same,normalized growth,"locus YDR150W, strain NUM1, stronger effect = lower value",0.87 (active)
same,normalized growth,"locus YDR159W, strain sac3, stronger effect = lower value",0.26 (active)
same,normalized growth,"locus YDR162C, strain NBP2, stronger effect = lower value",0.182 (active)
same,normalized growth,"locus YDR195W, strain ref2",0.22 (active)
same,normalized growth,"locus YDR297W, strain sur2, stronger effect = lower value",0.19 (active)
same,normalized growth,"locus YDR318W, strain mcm21, stronger effect = lower value",0.788 (active)
same,normalized growth,"locus YDR334W, strain swr1, stronger effect = lower value",0.185 (active)
same,normalized growth,"locus YDR335W, strain msn5, stronger effect = lower value",0.16 (active)
same,normalized growth,"locus YDR388W, stronger effect = lower value",0.863 (active)
same,normalized growth,"locus YDR392W, strain spt3, stronger effect = lower value",0.0785 (active)
same,normalized growth,"locus YDR502C, strain sam2, stronger effect = lower value",0.758 (active)
same,normalized growth,"locus YEL003W, strain gim4, stronger effect = lower value",0.0639 (active)
same,normalized growth,"locus YEL037C, strain rad23, stronger effect = lower value",0.602 (active)
same,normalized growth,"locus YEL061C, strain CIN8 (second series), stronger effect = lower value",0.0689 (active)
same,normalized growth,"locus YEL061C, strain CIN8, stronger effect = lower value",0.506 (active)
same,normalized growth,"locus YER015W, strain faa2, stronger effect = lower value",0.264 (active)
same,normalized growth,"locus YER016W, strain bim1, stronger effect = lower value",0.176 (active)
same,normalized growth,"locus YER110C, stronger effect = lower value",0.89 (active)
same,normalized growth,"locus YER111C, strain swi4, stronger effect = lower value",0.124 (active)
same,normalized growth,"locus YER155C, strain BEM2 (second series), stronger effect = lower value",0.093 (active)
same,normalized growth,"locus YER155C, strain BEM2, stronger effect = lower value",0.568 (active)
same,normalized growth,"locus YER167W, strain BCK2, stronger effect = lower value",0.74 (active)
same,normalized growth,"locus YFR010W, strain ubp6, stronger effect = lower value",0.648 (active)
same,normalized growth,"locus YGL078C, strain dbp3, stronger effect = lower value",0.926 (inactive)
same,normalized growth,"locus YGL086W, strain mad1, stronger effect = lower value",0.733 (active)
same,normalized growth,"locus YGL167C, strain pmr1, stronger effect = lower value",0.83 (active)
same,normalized growth,"locus YGL173C, strain kem1, stronger effect = lower value",0.403 (active)
same,normalized growth,"locus YGL227W, strain vid30, stronger effect = lower value",0.0651 (active)
same,normalized growth,"locus YGL240W, strain doc1, stronger effect = lower value",0.358 (active)
same,normalized growth,"locus YGL248W, strain PDE1, stronger effect = lower value",0.716 (active)
same,normalized growth,"locus YGL253W, strain hxk2, stronger effect = lower value",0.177 (active)
same,normalized growth,"locus YGR078C, strain PAC10, stronger effect = lower value",0.429 (active)
same,normalized growth,"locus YGR135W, strain pre9, stronger effect = lower value",0.771 (active)
same,normalized growth,"locus YGR229C, strain SMI1, stronger effect = lower value",0.253 (active)
same,normalized growth,"locus YGR252W, strain gcn5, stronger effect = lower value",0.648 (active)
same,normalized growth,"locus YHR013C, strain ard1, stronger effect = lower value",0.353 (active)
same,normalized growth,"locus YHR027C, strain rpn1, stronger effect = lower value",0.51 (active)
same,normalized growth,"locus YHR030C, strain SLT2, stronger effect = lower value",0.38 (active) and 0.945 (inactive)
same,normalized growth,"locus YHR079C, strain IRE1 (second series), stronger effect = lower value",0.494 (active)
same,normalized growth,"locus YHR079C, strain IRE1, stronger effect = lower value",0.788 (active)
same,normalized growth,"locus YHR094C, strain hxt1, stronger effect = lower value",0.944 (inactive)
same,normalized growth,"locus YHR129C, strain ARP1, stronger effect = lower value",0.635 (active)
same,normalized growth,"locus YHR142W, strain chs7, stronger effect = lower value",0.113 (active)
same,normalized growth,"locus YHR200W, strain rpn10, stronger effect = lower value",0.898 (active)
same,normalized growth,"locus YIL066C, strain RNR3, stronger effect = lower value",0.515 (active)
same,normalized growth,"locus YIL073C, strain SPO22, stronger effect = lower value",0.7 (inactive)
same,normalized growth,"locus YIL125W, strain kgd1, stronger effect = lower value",0.931 (active)
same,normalized growth,"locus YIR030C, strain dcg1, stronger effect = lower value",0.853 (active)
same,normalized growth,"locus YJL092W, strain hpr5, stronger effect = lower value",0.299 (active)
same,normalized growth,"locus YJL095W, strain BCK1 (second series), stronger effect = lower value",0.0714 (active)
same,normalized growth,"locus YJL095W, strain BCK1, stronger effect = lower value",0.205 (active) and 0.945 (inactive)
same,normalized growth,"locus YJL115W, strain asf1, stronger effect = lower value",0.444 (active)
same,normalized growth,"locus YJL129C, strain trk1, stronger effect = lower value",0.209 (active)
same,normalized growth,"locus YJL134W, strain LCB3, stronger effect = lower value",0.93 (inactive)
same,normalized growth,"locus YJL154C, strain vps35, stronger effect = lower value",0.678 (active)
same,normalized growth,"locus YJL164C, strain tpk1, stronger effect = lower value",0.162 (active)
same,normalized growth,"locus YJL166W, strain qcr8, stronger effect = lower value",0.0857 (active)
same,normalized growth,"locus YJL168C, strain set2, stronger effect = lower value",0.913 (active)
same,normalized growth,"locus YJL187C, strain SWE1 (second series), stronger effect = lower value",0.697 (active)
same,normalized growth,"locus YJR043C, strain POL32, stronger effect = lower value",0.597 (active)
same,normalized growth,"locus YJR066W, strain TOR1, stronger effect = lower value",0.883 (inactive)
